Test results reported in PubChem BioAssay (NCI).
Compounds without any hit were thinned out: in the full panel of roughly 83,000, 20% have a hit.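 How to read the values: 0–100, growth inhibition (40 = 60% inhibited); 0, no net growth; -100 to 0, cell death (-40 = 40% of starting cells died; -100 = all dead).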 Values without a mark were called inactive. Calls of active or inactive are those of the source. How the source made its calls: active means growth percent below 10; inactive means the rest.

Legend:
Test in all cases: NCI-60 one-dose screen, 48 h (100 = growth as untreated, 0 = no growth, -100 = all killed)
Details in all cases: 10 µM unless noted
DU-145 prostate = tested on: DU-145 prostate
K-562 leukemia = tested on: K-562 leukemia
MALME-3M melanoma = tested on: MALME-3M melanoma
MDA-MB-231 breast = tested on: MDA-MB-231 breast
SF-268 CNS = tested on: SF-268 CNS
SF-295 CNS = tested on: SF-295 CNS
SF-539 CNS = tested on: SF-539 CNS
UACC-257 melanoma = tested on: UACC-257 melanoma
M14 melanoma = tested on: M14 melanoma
RXF 393 renal = tested on: RXF 393 renal

| SMILES | growth (DU-145 prostate) | growth (K-562 leukemia) | growth (MALME-3M melanoma) | growth (MDA-MB-231 breast) | growth (SF-268 CNS) | growth (SF-295 CNS) | growth (SF-539 CNS) | growth (UACC-257 melanoma) | growth (M14 melanoma) | growth (RXF 393 renal) |
| --- | --- | --- | --- | --- | --- | --- | --- | --- | --- | --- |
| NS(=O)(=O)c1ccc(-n2ncc3c(SCc4ccccc4)ncnc32)cc1 | 78.1% | 74.8% | 82.8% | 91.4% | 96.2% | 64.7% | 91.6% | 56.6% | 67% |  |
| COc1ccc2cc(-c3nc4ccccc4[nH]3)c(=O)oc2c1 | 114% | 96.8% | 103% | 104% | 110% | 105% | 98.8% | 45.9% | 93.7% |  |
| Cc1cc2ccccn2c1C(=O)c1ccc(C(=O)c2ccccc2)cc1 | 85.8% | 94.3% | 76.8% | 91% | 99.7% | 83.2% | 98.7% | 43.4% | 91.1% |  |
| CCCn1c(N)c(C(=O)CNc2ccc(I)cc2)c(=O)[nH]c1=O | 57.3% | 43.5% | 80.7% | 67.5% | 46.1% | 54.2% | 57.5% | 72.1% | 56.2% |  |
| O=C(O)c1ccc(CNS(=O)(=O)c2ccc3ccccc3c2)cc1 | 93.7% | 94.5% | 93.7% | 105% | 96.2% | 105% | 106% | 99.1% | 103% |  |
| Cc1nn(-c2nc3ccccc3s2)c(C)c1Oc1ccccc1O | 68.2% | 31.8% | 76.9% | 70.8% | 60.5% | 58.8% | 60.9% | 104% | 63.7% |  |
| Clc1ccc(C2c3ccccc3-c3nccn32)c(Cl)c1 (stereo not drawn) | 92.4% | 35.5% | 83.8% | 84.1% | 99.3% | 41.7% | 88.5% | 80.5% | 65% |  |
| Clc1ccc2nc(CI)c(CI)nc2c1 | 86.1% | -20.1% (active) | 74.6% | 74.4% | 73.7% | 88.8% | 100% | 86.2% | 48.9% |  |
| FC(F)(F)c1cc(-c2nnc3n2N=C(N2CCCC2)CS3)cc(C(F)(F)F)c1 | 86.8% | 70.7% | 83.4% | 59.6% | 74.9% | 45.9% | 30% | 93.2% | 100% |  |
| Cc1ccc(S(=O)(=O)N2CCN(C(=O)CSc3nc4ccc(C)cc4[nH]3)CC2)cc1 | 109% | 74.8% | 126% | 92.3% | 101% | 159% | 110% | 63.4% | 101% |  |
| O=C(Nc1nn2c(-c3cc(C(F)(F)F)cc(C(F)(F)F)c3)nnc2s1)C1CCCC1 | 33.1% | 6.69% (active) | 10.4% | -32% (active) | 28.4% | 1.49% (active) | 12.8% | 4.69% (active) | 7.59% (active) |  |
| Fc1ccc(-c2nn3c(-c4cc(C(F)(F)F)cc(C(F)(F)F)c4)nnc3s2)cc1 | 87.1% | 68.8% | 43.8% | 39.5% | 37.3% | 38.4% | 39.7% | 76.7% | 64.6% |  |
| COc1ccc([N+](=O)[O-])c(S(=O)(=O)c2ccc(Cl)cc2)n1 | 93.2% | 7.72% (active) | 11.8% | 68.1% | 92.4% | 95.3% | 82.8% | 94.9% | 60.5% |  |
| COc1ccc(NC(=O)[C@@H]2C[C@H]2c2ccccc2)c(C(N)=O)c1 | 105% | 71.8% | 91% | 87.9% | 97.9% | 100% | 99.7% | 92.9% | 91.4% |  |
| COc1ccc(NC(=O)c2ccccc2-c2ccccc2)c(C(N)=O)c1 | 29.6% | 14.2% | 34.3% | 54.1% | 49.5% | 17.4% | -1.25% (active) | 49.7% | 18.2% |  |
| COc1ccc2c(=O)c(OC)c(-c3cc(OC)c(OC)c(OC)c3)oc2c1 | 109% | 87.1% | 113% | 84.1% | 100% | 113% | 91.5% |  | 109% |  |
| CCCCCCCCCCN1CCC(N2CCCCC2)CC1 | 54.3% | -75.6% (active) | -43.9% (active) | -36.3% (active) | 39.8% | 2.51% (active) | -80.4% (active) | -91.2% (active) | -79.4% (active) |  |
| CCOC(=O)N1CCC(N=C2CSc3nnc(-c4cc(C(F)(F)F)cc(C(F)(F)F)c4)n3N2)CC1 | 64.6% | 28.3% | 68.4% | 34.4% | 50.2% | 33.4% | 18.3% | 48.6% | 27.5% |  |
| O=C1/C(=C/c2ccccc2O)C(=S)SN1Cc1ccco1 | 103% | 46.4% | 106% | 108% | 105% | 94.3% | 97.4% | 99.1% | 99.8% |  |
| O=c1sc2ncnc3ncn1c32 | 33.6% | 15.2% | 73.6% | 43.7% | 82% | 38.4% | 45.8% | 88.1% | 14.5% |  |
| COc1ccc(/C=C2/SC(=Nc3c(C)nn(-c4ccccc4)c3N)NC2=O)cc1 | 43.6% | 15.2% |  | 66.3% | 58.8% | 8.06% (active) | 23.6% | 59% | 17.2% | 83.6% |
| COc1ccc(N2CCN(CC(=O)N3CCN(c4nnc(-c5ccc(Cl)cc5)c(-c5ccc(Cl)cc5)n4)CC3)CC2)cc1 | 70.6% | 22.3% | 81.7% | 84.1% | 69.8% | 53.9% | 30.7% |  | 59.8% |  |
| CC1C(C)N(C(=O)CCl)c2ccccc2N1C(=O)CCl (stereo not drawn) | -94.9% (active) | -0.205% (active) |  | -53.8% (active) | -77.9% (active) | -66.7% (active) | -94.8% (active) | -70.3% (active) | -81.8% (active) | -53.9% (active) |
| O=C1OC2(c3ccccc31)c1ccccc1-c1ccccc12 | 114% | 36.5% |  | 68.3% | 86.8% | 75.4% | 99.2% | 88.7% | 50.7% | 96.8% |
| COc1ccc(N2CCN(CC(=O)N3CCN(c4nnc(-c5ccccc5)c(-c5ccccc5)n4)CC3)CC2)cc1 | 70.5% | 18.7% | 64.6% | 72.1% | 62.6% | 39.6% | 53.9% |  | 64.4% |  |
| CN1CCN(CCCCCN=c2cc3c(=O)n(CCCCCN4CCN(C)CC4)c(=O)c4c(NCCCCCN5CCN(C)CC5)cc5c(O)n(CCCCCN6CCN(C)CC6)c(=O)c2c5c4-3)CC1 | 0.918% (active) | 8.94% (active) |  | -34% (active) | -2.31% (active) | 36.4% | 10.4% | -11.4% (active) | 81.8% | 64.4% |
| COc1ccc(C2=NN(C(N)=S)C(c3ccc4c(c3)OCO4)C2)cc1 (stereo not drawn) | -3.99% (active) | 5.68% (active) |  | 48.7% | 21.5% | -9.16% (active) | 21.4% | 38% | 21.6% | 48.5% |
| N#CC1c2ccccc2C=CN1C(=O)N(c1ccccc1)c1ccccc1 (stereo not drawn) | 42.9% | 5.35% (active) |  | 70.6% | 79.6% | 67.7% | 109% | -1.11% (active) | 42.5% | 2.13% (active) |
| COC(=O)C1(NC(=O)CNC(=O)OCc2ccccc2)CCCC1 | 114% | 98.7% |  | 95.8% | 114% | 117% | 99.4% | 106% | 105% | 105% |
